# Compound activity (PubChem BioAssay)
# hcDAF-12 act – H. contortus DAF-12 activation, primary screen; HEK293 hcDAF-12 lit1-tk-luc reporter, luminescence; 0% DMSO, 100% Δ7-dafachronic acid; activation, % at 6.8 µM; hit rate 1.4% among 370,000; AID 652067;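 active = activation above the mean of all tested compounds plus 3 SD, cut at about 5.5% in these data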;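 note: 100% = response to 3 µM Δ7-dafachronic acid high control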
# DAX1 inh-1 – inhibits human nuclear receptor DAX1; HEK293 Gal4-DAX1 luciferase reporter, luminescence; hit rate 0.99% among 340,000; inhibition, % at 6.75 µM;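 active = inhibition above the mean over all tested compounds plus 3 SD, cut at about 4.2% in these data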;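 note: 0% = DAX1-transfected cells with DMSO and 100% = empty-vector control cells with DMSO; inhibition shows as a rise in luminescence from relieved DAX1 repression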
# hgDAF-12 ag – hgDAF-12 agonism, primary luciferase screen; HEK293 GAL4-hgDAF12 UAS-luciferase reporter, agonist luminescence; normalized to butyrate control; activation, % at 6.8 µM; hit rate 1.8% among 370,000; AID 687014;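 active = activation above a cutoff set at the mean of all screened compounds plus 3 SD, cut at about 10% in these data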;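 note: 0% = DMSO wells and 100% = sodium butyrate wells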
# DAX1 inh-2 – DAX1 (NR0B1) inhibition, primary screen; hit rate 1.1% among 370,000; inhibition, % at 6.8 µM; AID 652010; HEK293T StAR-luciferase reporter, SF-1/DAX-1 repression relief;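 active = inhibition above the mean over all tested compounds plus 3 SD, cut at about 3.6% in these data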;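 note: 0% = DAX-1 cells with DMSO and 100% = cells lacking DAX-1 with DMSO; higher inhibition means more luminescence from relief of DAX-1 repression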
# ssDAF-12 act – activators of S. stercoralis DAF-12 nuclear receptor | hit rate 1% among 370,000 | AID 652126 | activation, % at 6.8 µM | HEK293 ssDAF-12/GRIP1 lit1-tk-luc reporter, luminescence; % of 3 µM dafachronic acid response;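 active = activation above the mean over all tested compounds plus 3 SD, cut at about 0.9% in these data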;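 note: 0% = DMSO-only wells and 100% = 3 µM delta7-dafachronic acid wells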
# LXR ag – activates human LXR-beta, counter-screen for hcDAF-12 agonists | shares compounds with hcDAF-12 act | HEK293 Gal4-LXR tk-luc reporter, luminescence, 24 h; normalized: DMSO 0%, positive control 100% | activation, % at 6.8 µM | 3,400 tested, under 10 active;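 active = mean percent activation of the reporter above a cutoff set as the average over tested compounds plus their standard deviation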
# Target sequence (P55055 whole entry, looked up, the tested form may be a part): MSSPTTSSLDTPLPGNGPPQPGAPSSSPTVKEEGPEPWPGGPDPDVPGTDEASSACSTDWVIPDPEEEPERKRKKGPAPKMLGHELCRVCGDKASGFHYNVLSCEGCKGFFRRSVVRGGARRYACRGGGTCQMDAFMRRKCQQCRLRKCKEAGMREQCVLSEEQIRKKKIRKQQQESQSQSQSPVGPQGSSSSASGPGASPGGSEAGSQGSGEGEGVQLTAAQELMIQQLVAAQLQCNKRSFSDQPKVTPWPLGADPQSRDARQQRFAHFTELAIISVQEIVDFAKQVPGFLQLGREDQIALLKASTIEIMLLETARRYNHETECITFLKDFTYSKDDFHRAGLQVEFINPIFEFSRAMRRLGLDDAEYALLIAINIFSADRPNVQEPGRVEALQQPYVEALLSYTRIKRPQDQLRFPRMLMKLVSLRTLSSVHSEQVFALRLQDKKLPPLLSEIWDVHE
# hcDAF12 conf – confirmation of H. contortus DAF-12 agonists; hit rate 61% among 3,400; shares compounds with hcDAF-12 act; HEK293 hcDAF-12 lit1-tk-luc reporter, luminescence; % of Δ7-dafachronic acid response; activation, % at 6.8 µM; AID 743032;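 active = mean activation across triplicate tests above the threshold derived from the earlier primary screen, cut at about 5.5% in these data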;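 note: 0% = DMSO only wells and 100% = 3 µM Δ7-dafachronic acid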
# * marks the source's active call; other numbers are inactive results; . = no result given. This is a sample that favours compounds with a hit; in the whole collection about 4.1% have one here.
SMILES,hcDAF-12 act,DAX1 inh-1,hgDAF-12 ag,DAX1 inh-2,ssDAF-12 act,LXR ag,hcDAF12 conf
CN1C2=N[C@H](c3ccccc3)CC(=O)N2/C(=C\c2ccccc2)C1Cc1ccccc1 (stereo partly drawn),-2,.,1,-2,-2,.,.
COc1ccc(N=Cc2[nH]c3ccccc3c2O)cc1,12*,1,8,0,1,1,9.6*
CC(=O)N1C[C@@H](CO)[C@@H](N(C)C(=O)Nc2cccc3ccccc23)C[C@H]1c1ccccc1,2,.,3,-1,0,.,.
CN1OC[C@@H]2CN(C(=S)Nc3cc(C(F)(F)F)cc(C(F)(F)F)c3)[C@H](c3ccccc3Br)C[C@@H]21,1,.,-2,-2,-1,.,.
CCN(CC)c1ccc(/C=N\NC(N)=O)cc1,-3,-1,-6,-1,-1,.,.
O=C(CSc1nnc(-c2cccc(Cl)c2)n1Cc1ccco1)c1ccc(F)cc1,-3,.,-2,-1,-1,.,.
CCc1cc(C(=O)Nc2ccc(C)cc2Br)cs1,9.1*,1,12*,3.7*,1.6*,1,12*
O=C(/C(=C(\[O-])c1ccccc1)[n+]1ccc2ccccc2c1)c1ccc(Cl)cc1,9.8*,3,0,0,0,0,5
Cc1cccc(-c2cccc3c4c([nH]c23)[C@@H]2C[C@H](N(C)C(=O)c3ccco3)[C@H]([C@H](C)O)CN2CC4)c1,-1,.,1,0,0,.,.
Oc1ccc(Cl)cc1-c1cc(-c2ccco2)[nH]n1,7.6*,1,9,1,0,0,3
O=C(CN1C(=O)c2ccccc2S1(=O)=O)NCc1ccc(F)cc1,-1,1,0,0,0,.,.
O=S(=O)(c1ccccc1)n1ccc2ccccc21,2,0,0,0,0,.,.
COc1ccccc1-c1nnc(SCC(=O)N2CCCC2)o1,6.7*,3,1,1,1.4*,0,9.1*
C/C(=C\C(=S)Nc1ccccc1)Nc1ccccc1,9.6*,0,5,0,0,0,6.1*
Cc1ccc(-c2cc(-c3ccccc3)no2)cc1,14*,2,14*,3.7*,1.8*,2,14*
c1ccc(N=Nc2ccc3cccccc2-3)cc1,9.1*,2,6,0,1.8*,1,10*
Cc1ccc(/C=N/Nc2ccc(C(=O)O)cc2)s1,-1,-4,-5,-1,-2,.,.
Cc1csc(=O)n1CC(=O)OCC(=O)Nc1cc(Cl)ccc1[N+](=O)[O-],7.3*,0,1,0,0,0,5
O=C(c1cccs1)c1ccc(-c2cccs2)s1,14*,-1,17*,3,2.1*,2,14*
COCCSc1nnc(NC(=O)c2ccc3c(c2)OCO3)s1,-1,3,3,1,0,.,.
Cn1c(SCC2CCCO2)nnc1-c1ccncc1 (stereo not drawn),-1,0,-2,1,-1,.,.
O=C(NCc1ccc(Cl)cc1Cl)Nc1ccccc1,7.4*,1,7,1,-1,0,4
O=C(Nc1ccc(Br)cc1)c1cc2ccccn2n1,6.9*,2,13*,1,1,1,6
COc1ccc2nc(-c3ccc(F)cc3)sc2c1,9.3*,-2,11*,3,1.0*,1,6.7*
COC(=O)c1cc2c(c3c4cc(OC)ccc4n(S(C)(=O)=O)c13)C(=O)N(C)C2,0,.,-1,-1,-1,.,.
SMILES,hcDAF-12 act,DAX1 inh-1,hgDAF-12 ag,DAX1 inh-2,ssDAF-12 act,LXR ag,hcDAF12 conf
COCCCNc1nc2c(-c3cccc(C)c3)nnn2c2ccccc12,6.9*,0,3,-1,0,0,2
COc1ccc(S[C@]2(C(=O)N3CCN(C(C)=O)CC3)CC(=O)N[C@@H]2c2ccc(OC)cc2)cc1,0,.,-1,0,-1,.,.
COc1ccc(C(=O)c2[nH]c(N)c(C(=O)NCCc3c[nH]c4ccccc34)c2-c2ccc(Br)cc2)cc1,3,.,0,1,1,.,.
O=C(Cc1ccccn1)c1ccccc1,-1,0,0,0,-2,.,.
Cc1ccc2nc(-c3cc(-c4ccccc4)no3)cn2c1,8.1*,-3,12*,2,1,1,4
Cc1ccc(NC(=S)NNC(=O)CSc2nc3sc4c(c3c(=O)n2-c2ccccc2)CCCC4)cc1,1,.,0,1,-1,.,.
COc1ccccc1C(=O)NC1CCCCN(Cc2cccc(F)c2)C1=O (stereo not drawn),-3,.,3,-1,-1,.,.
O=C(C1CC1)N1CCc2cc(Br)c(S(=O)(=O)NCCCN3CCCCC3)cc21,0,.,-2,1,-1,.,.
COc1cc(C2C(C#N)=C(N)Oc3cc(O)ccc32)cc(OC)c1OC (stereo not drawn),0,0,-1,0,-1,.,.
Cc1nc2ccccc2nc(C)c1=NOCc1ccccc1Cl,8.7*,1,11*,1,0,0,-1
O=C(CCc1nc2ccccc2c(=O)[nH]1)NNC(=O)COc1ccccc1Cl,-2,1,-3,1,-1,.,.
CC(=O)N=c1sc2c3ccccc3ccc2n1C,7.5*,-1,4,-1,1,0,3
O=C1NC(=O)C(=Cc2ccccc2)N1,0,1,-2,1,-1,.,.
Nc1ccc2nc(-c3ccccc3)sc2c1,9.7*,-3,11*,2,0,2,7.1*
COC(=O)C(NC=O)C(O)(Cc1ccccc1)C(F)(F)F (stereo not drawn),9.7*,0,5,1,1,0,6
Cc1cc(NC(=O)COC(=O)c2oc3c(Cl)cccc3c2C)no1,6.8*,3,2,0,0,0,3
CC(C)c1ccc(NC(=O)c2sccc2-n2cccc2)cc1,11*,0,12*,1,0,0,8.9*
Cc1nc2sc(C(=O)Nc3ccccc3)c(N)c2c(C)c1[N+](=O)[O-],8.1*,6.9*,10,4.0*,1.6*,1,9.4*
Nc1cc(N)nc(SCC(=O)c2ccccc2)n1,-1,0,1,0,0,.,.
COc1ccc(Cl)cc1C(=O)NCC(c1ccco1)N(C)C (stereo not drawn),7.3*,0,2,1,0,0,4
CC(C)OC(=O)CSc1nnc2c3ccccc3n(C)c2n1,3,0,0,0,-1,.,.
N/C(=N\OC(=O)c1ccc(Cl)cc1[N+](=O)[O-])c1cccnc1,7.0*,2,8,1,0,0,6.4*
